Shown are actives, neighbours in structure and some others; about 6.5% of the full set was active somewhere.
HCMV inh: blocks human cytomegalovirus replication | hit rate 4.5% among 410,000 | HFF cells, HCMV-luciferase reporter, 72 h; stronger effect = lower value | activity change, negative = inhibition, % at 57.5 µM; in the data active means activity change below about -60%; inconclusive means no clear call, values can overlap the other calls; inactive means above about -39%
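Compounds were evaluated in HFFs infected with an HCMV luciferase reporter virus (MOI 1 PFU/cell). Luciferase in lysates collected 72 h post infection served as the replication measure.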
FMDV inh: foot and mouth disease virus antiviral activity. FMDV antiviral cell-based qHTS. Potency, µM (top dose mostly 57.9 µM), inactives show at the highest dose activity change, negative = inhibition, actives largely listed as inhibitors. hit rate 1.2% among 410,000; calls by dose curve; tested in HEK293T cells; further: read-out not given here; potency means the concentration at half of the fitted maximal effect; nearly all actives have a fitted effect of over 45% in size
VACV mCherry inh: vaccinia inhibition (mCherry reporter). Vaccinia virus mCherry reporter infection, fluorescence. Potency, µM (top dose mostly 36.5 µM), without a hit: at the top dose activity change, negative = inhibition, hits mostly inhibitors. AID 720579. hit rate 0.63% among 310,000; calls by dose curve; tested in A549 cells; further: potency means the concentration at half of the fitted maximal effect; nearly all actives have a fitted effect of over 35% in size
LASV entry inh: Lassa virus entry inhibition | Potency, µM (highest dose often 37.9 µM), for inactives: at the top dose activity change, negative = inhibition, hits mostly inhibitors | Lassa virus pseudotype entry inhibition, cell reporter | hit rate 1.2% among 300,000; calls by dose curve; tested in HEK293 cells; further: potency means the concentration at half of the fitted maximal effect; nearly all actives have a fitted effect of over 50% in size
MARV entry inh: blocks Marburg virus binding to or entry into cells. Marburg virus pseudotyped entry inhibition, cell reporter. Potency, µM (doses to about 37.8 µM), for inactives: at the top dose activity change, negative = inhibition, most hits filed as inhibitors. hit rate 1.8% among 300,000. AID 540276; calls by dose curve; tested in HEK293 cells; further: potency means the concentration at half of the fitted maximal effect
VACV Venus inh: inhibitors of vaccinia virus (Venus reporter); Vaccinia virus Venus reporter expression, fluorescence; Potency, µM (series often up to 36.5 µM), without a hit: at the top dose activity change, negative = inhibition, most hits filed as inhibitors; hit rate 0.46% among 330,000; AID 720580; calls by dose curve; tested in A549 cells; further: potency means the concentration at half of the fitted maximal effect; nearly all actives have a fitted effect of over 30% in size
Numbers without * were called inactive. On the % scale 0 is the no-effect control and ±100 the full control effect.

CC(=O)CCc1ccc2oc(C(=O)O)c(C)c2c1 was read as HCMV inh 11, FMDV inh -1%, LASV entry inh 23%, MARV entry inh 10% and VACV Venus inh 14%.
CCc1nc(C)cn1S(=O)(=O)c1cc(C)c(OC)c(C)c1C was read as HCMV inh -76*, FMDV inh -28%, VACV mCherry inh -21%, LASV entry inh inconclusive, MARV entry inh inconclusive and VACV Venus inh inconclusive.
For O=C(NCCn1cc(SCc2ccc(F)cc2)c2ccccc21)c1ccccc1F the results were FMDV inh 28µM*, VACV mCherry inh inconclusive, LASV entry inh -82%, MARV entry inh inconclusive and VACV Venus inh -9%.
Screening Cc1ccc(-c2cn(-c3ccc(SC(F)F)cc3)c3[n+]2CCC3)cc1 returned HCMV inh -98*, FMDV inh inconclusive, VACV mCherry inh -11%, LASV entry inh -24%, MARV entry inh inconclusive and VACV Venus inh -18%.
CN(c1ccc(-c2csc(NC(=O)C3CC(=O)N(Cc4ccco4)C3)n2)cc1)S(C)(=O)=O (stereo not given) was read as HCMV inh 24 and FMDV inh 22µM*.
Cc1ccc2c(c1)c1c(n2CC(O)CNC(C)(C)C)CCCC1 (stereo not given) was read as HCMV inh 9, FMDV inh inconclusive, VACV mCherry inh inactive and VACV Venus inh -4%.
`COc1cc(OC)c(C=CC(=O)c2ccccc2O)c(OC)c1` gave HCMV inh -64*, FMDV inh 41%, VACV mCherry inh inconclusive, LASV entry inh 17%, MARV entry inh inconclusive and VACV Venus inh inconclusive.
For Cc1ccc(Nc2cc(C)c3c(O)cccc3n2)cc1C the results were HCMV inh 19 and FMDV inh 8%.
COc1ccc(CC(=O)Nc2nc(-c3cc(OC)ccc3OC)cs2)cc1 was read as HCMV inh -23, FMDV inh inconclusive, VACV mCherry inh 11µM*, LASV entry inh inconclusive, MARV entry inh inconclusive and VACV Venus inh inconclusive.
OC(c1ccc(F)cc1)c1nc(-c2ccc(Cl)cc2)cs1 (stereo not given) was read as HCMV inh -66*, FMDV inh 8%, VACV mCherry inh -27% and VACV Venus inh inconclusive.
CCn1cc2nc(SCC(=O)Nc3ccc(C)cc3)n(Cc3ccc(C)cc3)c(=O)c2n1 was read as HCMV inh -23, FMDV inh -10%, VACV mCherry inh -15%, LASV entry inh inconclusive and VACV Venus inh -8%.
Screening COc1ccccc1C(O)c1nccn1Cc1ccccc1 (stereo not given) returned VACV mCherry inh -9% and VACV Venus inh -22%.

Screens deposited in PubChem BioAssay by National Center for Advancing Translational Sciences (NCATS).
